# According to PubChem BioAssay (EPA / NIEHS):
# Results filed as inconclusive are left out. Activity calls are given as the source filed them. The calls were made as follows, unless noted: active = hit-call score of the fitted dose curve at least 0.9, where 1 is the maximum; inactive = score below 0.9.
# Tests used:
# [1] = target: rat CYP2C11, Cyp2c11 (gene 29277) (UniProt P08683); experiment: NVS_ADME_rCYP2C11: NovaScreen (NVS) CYP450-related Enzyme Activity (ADME) Assay for rat CYP2C11 (AID 2283118; active = hit-call score of the fitted dose curve at least 0.9, where 1 is the maximum)
# Chain of rat CYP2C11, Cyp2c11 (gene 29277) (P08683 whole entry, looked up): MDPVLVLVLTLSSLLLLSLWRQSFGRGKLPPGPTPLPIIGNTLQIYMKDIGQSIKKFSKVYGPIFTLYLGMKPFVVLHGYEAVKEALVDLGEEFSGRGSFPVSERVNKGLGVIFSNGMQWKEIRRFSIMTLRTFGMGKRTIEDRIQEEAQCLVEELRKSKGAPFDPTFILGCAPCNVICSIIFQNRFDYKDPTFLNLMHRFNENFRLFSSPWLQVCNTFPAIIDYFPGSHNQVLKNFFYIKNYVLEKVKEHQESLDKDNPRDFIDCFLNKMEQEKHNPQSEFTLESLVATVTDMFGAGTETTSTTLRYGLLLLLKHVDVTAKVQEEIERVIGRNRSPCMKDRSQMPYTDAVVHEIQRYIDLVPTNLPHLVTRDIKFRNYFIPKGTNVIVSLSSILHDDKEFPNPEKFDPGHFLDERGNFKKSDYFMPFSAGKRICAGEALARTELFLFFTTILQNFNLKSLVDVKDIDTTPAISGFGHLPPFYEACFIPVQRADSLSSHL
# In short: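 Screened first at 10 uM in duplicate, hits followed by concentration-response. Recombinant rat enzyme activity monitored by fluorescence 0.33 h post-dosing, normalised to acetonitrile negative control.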
# [2] = target: rat CYP2C13, Cyp2c13 (gene 171521) (UniProt P20814); experiment: NVS_ADME_rCYP2C13: NovaScreen (NVS) CYP450-related Enzyme Activity (ADME) Assay for rat CYP2C13 (AID 2283121; active = hit-call score of the fitted dose curve at least 0.9, where 1 is the maximum)
# Chain of rat CYP2C13, Cyp2c13 (gene 171521) (P20814 whole entry, looked up): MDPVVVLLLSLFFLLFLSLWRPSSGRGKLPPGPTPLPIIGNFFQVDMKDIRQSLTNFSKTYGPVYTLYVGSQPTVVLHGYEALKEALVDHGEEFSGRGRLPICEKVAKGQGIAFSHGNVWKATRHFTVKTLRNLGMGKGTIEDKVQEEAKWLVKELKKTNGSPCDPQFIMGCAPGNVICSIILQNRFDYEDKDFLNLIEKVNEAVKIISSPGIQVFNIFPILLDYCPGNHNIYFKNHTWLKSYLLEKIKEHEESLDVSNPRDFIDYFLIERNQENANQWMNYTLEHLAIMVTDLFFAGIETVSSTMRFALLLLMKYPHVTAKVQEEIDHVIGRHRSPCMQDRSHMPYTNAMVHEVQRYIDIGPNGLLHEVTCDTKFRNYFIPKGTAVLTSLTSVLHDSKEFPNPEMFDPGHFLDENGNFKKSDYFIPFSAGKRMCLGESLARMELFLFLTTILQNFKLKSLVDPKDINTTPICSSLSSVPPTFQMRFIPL
# In short: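 Inhibition is read as decreased fluorescent product formation, referenced to acetonitrile vehicle. Cell-free recombinant rat Cyp2c13 reaction ran 0.75 hour; compounds first at 10 uM in duplicate, then concentration series for actives.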
# [3] = target: human Matrix Metalloproteinase-2 (MMP2), MMP2 (gene 4313) (UniProt P08253); experiment: NVS_ENZ_hMMP2: NovaScreen (NVS) Enzymatic Assay for human Matrix Metalloproteinase-2 (MMP2) (AID 2283184; active = hit-call score of the fitted dose curve at least 0.9, where 1 is the maximum)
# Chain of human Matrix Metalloproteinase-2 (MMP2), MMP2 (gene 4313) (P08253 whole entry, looked up): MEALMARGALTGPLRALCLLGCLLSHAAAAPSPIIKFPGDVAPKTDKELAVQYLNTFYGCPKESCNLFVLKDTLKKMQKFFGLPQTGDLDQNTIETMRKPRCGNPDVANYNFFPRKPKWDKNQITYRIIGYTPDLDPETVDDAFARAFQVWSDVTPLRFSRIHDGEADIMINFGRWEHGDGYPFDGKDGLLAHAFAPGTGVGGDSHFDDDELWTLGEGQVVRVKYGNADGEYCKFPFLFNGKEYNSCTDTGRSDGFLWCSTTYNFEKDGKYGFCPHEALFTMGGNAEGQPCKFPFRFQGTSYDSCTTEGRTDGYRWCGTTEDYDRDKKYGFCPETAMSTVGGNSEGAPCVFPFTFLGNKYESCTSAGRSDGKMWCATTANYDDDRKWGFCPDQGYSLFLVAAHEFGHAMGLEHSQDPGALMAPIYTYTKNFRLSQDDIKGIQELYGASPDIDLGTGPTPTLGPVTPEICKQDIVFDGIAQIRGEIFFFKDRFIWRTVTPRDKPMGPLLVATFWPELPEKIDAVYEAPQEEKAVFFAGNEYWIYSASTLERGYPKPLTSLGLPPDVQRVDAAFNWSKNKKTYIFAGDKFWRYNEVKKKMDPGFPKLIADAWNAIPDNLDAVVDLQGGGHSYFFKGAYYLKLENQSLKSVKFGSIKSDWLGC
# In short: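 Compounds first screened in duplicate at a single 25 uM, with actives followed up in concentration series. Recombinant human MMP2 cleaves a fluorogenic substrate; fluorescence taken at 1 h, inhibition fitted relative to DMSO.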
# [4] = CEETOX_H295R_11DCORT_noMTC: CeeTox H295R High-throughput Steroidogenesis Assay for 11-Deoxycortisol (11DCORT), maximum tolerated concentration (MTC) filtered results only (AID 2283911); settings: actives raise or lower the signal
# In short: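 Steroidogenesis was stimulated in H295R cells with 10 uM forskolin for 48 h before a 48 h chemical exposure. Secreted 11-deoxycortisol was measured by tandem mass spectrometry and fitted bidirectionally against DMSO controls.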
# [5] = CEETOX_H295R_OHPREG_noMTC: CeeTox H295R High-throughput Steroidogenesis Assay for OH-Pregnenolone (OHPREG), maximum tolerated concentration (MTC) filtered results only (AID 2283912); settings: actives raise or lower the signal
# In short: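 Readout is HPLC-MS/MS quantification of 17alpha-hydroxypregnenolone released by forskolin-stimulated H295R cells over 48 h of chemical exposure, DMSO as baseline.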
# [6] = CEETOX_H295R_OHPROG_noMTC: CeeTox H295R High-throughput Steroidogenesis Assay for OH-Progesterone (OHPROG), maximum tolerated concentration (MTC) filtered results only (AID 2283914); settings: actives raise or lower the signal
# In short: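 Analysis uses all tested concentrations, without maximum-tolerated-concentration screening by MTT. H295R cells, forskolin-primed (10 uM, 48 h), receive chemical for 48 h; hormone in medium measured by HPLC-MS/MS, with bidirectional curve fitting against DMSO.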
# [7] = CEETOX_H295R_ANDR_noMTC: CeeTox H295R High-throughput Steroidogenesis Assay for Androstenedione (ANDR), maximum tolerated concentration (MTC) filtered results only (AID 2283915); settings: actives raise or lower the signal
# In short: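 Androstenedione secreted into medium was measured by LC-MS/MS after MTBE extraction. Human adrenal H295R cells received 10 uM forskolin for 48 h before 48 h chemical exposure (0.1% DMSO). Gain or loss fitted against DMSO, including concentrations above the MTT-derived MTC.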
# [8] = CEETOX_H295R_CORTISOL_noMTC: CeeTox H295R High-throughput Steroidogenesis Assay for Cortisol, maximum tolerated concentration (MTC) filtered results only (AID 2283916); settings: actives raise or lower the signal
# In short: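 H295R adrenal cells were pre-stimulated 48 h with 10 uM forskolin, then exposed 48 h to test chemical in 0.1% DMSO. Medium cortisol was measured by MTBE extraction and HPLC-MS/MS; bidirectional fit versus DMSO, concentrations not MTC-filtered.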
# [9] = CEETOX_H295R_CORTIC_noMTC: CeeTox H295R High-throughput Steroidogenesis Assay for Corticosterone (CORTIC), maximum tolerated concentration (MTC) filtered results only (AID 2283917); settings: actives raise or lower the signal
# In short: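 Forskolin-stimulated (10 uM, 48 h) H295R cells are dosed 48 h with chemical in DMSO (0.1% final); corticosterone change is quantified by HPLC-MS/MS and fitted bidirectionally against DMSO, unfiltered for MTT-derived MTC.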
# [10] = CEETOX_H295R_DOC_noMTC: CeeTox H295R High-throughput Steroidogenesis Assay for DOC, maximum tolerated concentration (MTC) filtered results only (AID 2283918); settings: actives raise or lower the signal
# In short: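 H295R cells prestimulated 48 h with 10 uM forskolin, then exposed 48 h to test chemical (0.1% DMSO final). Medium 11-deoxycorticosterone extracted with MTBE, quantified by HPLC-MS/MS; bidirectional fit versus DMSO, concentrations not MTC-filtered.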
# [11] = CEETOX_H295R_PROG_noMTC: CeeTox H295R High-throughput Steroidogenesis Assay for Progesterone (PROG), maximum tolerated concentration (MTC) filtered results only (AID 2283920); settings: actives raise or lower the signal
# In short: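 Progesterone synthesis in the human adrenal line H295R is measured by HPLC-MS/MS after 48 h chemical exposure following 48 h forskolin (10 uM) stimulation. Activity in either direction is fitted relative to DMSO.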
# [12] = CEETOX_H295R_TESTO_noMTC: CeeTox H295R High-throughput Steroidogenesis Assay for Testosterone (TESTO), maximum tolerated concentration (MTC) filtered results only (AID 2283924); settings: actives raise or lower the signal
# In short: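 Medium testosterone, measured by HPLC-MS/MS after liquid-liquid extraction, was fitted in both directions relative to DMSO without MTC filtering. Adrenal H295R cells received 48 h chemical exposure (0.1% DMSO final) after 48 h forskolin (10 uM) prestimulation; viability by MTT.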
# [13] = target: Serine/threonine-protein phosphatase PP1-alpha catalytic subunit (Homo sapiens) (UniProt P62136); experiment: NVS_ENZ_hPPP1CA: NovaScreen (NVS) Enzymatic Assay for human Protein Phosphatase 1 Aatalytic subunit Alpha (PPP1CA) (AID 2283200; active = hit-call score of the fitted dose curve at least 0.9, where 1 is the maximum)
# Chain of Serine/threonine-protein phosphatase PP1-alpha catalytic subunit (Homo sapiens) (P62136 whole entry, looked up): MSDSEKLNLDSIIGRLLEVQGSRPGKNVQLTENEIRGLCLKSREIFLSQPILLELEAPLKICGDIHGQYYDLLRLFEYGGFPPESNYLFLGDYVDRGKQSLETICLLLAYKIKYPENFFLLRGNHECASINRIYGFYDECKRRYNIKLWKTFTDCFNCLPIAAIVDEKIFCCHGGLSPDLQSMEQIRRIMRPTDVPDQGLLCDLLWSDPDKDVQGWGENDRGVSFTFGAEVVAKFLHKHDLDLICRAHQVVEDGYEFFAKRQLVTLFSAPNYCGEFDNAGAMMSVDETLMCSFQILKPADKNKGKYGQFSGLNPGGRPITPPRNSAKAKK
# In short: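 Chemicals were first screened in duplicate at 25 uM, and those passing threshold (e.g. 30% inhibition) were run as concentration series to 50 uM. Cell-free recombinant protein, 1.33 h read, fluorescent substrate/product mobility-shift detection, normalised to DMSO.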
# [14] = target: human Protein Tyrosine Phosphatase Non-receptor Type 4 (PTPN4), PTPN4 (gene 5775) (UniProt P29074); experiment: NVS_ENZ_hPTPN4: NovaScreen (NVS) Enzymatic Assay for human Protein Tyrosine Phosphatase Non-receptor Type 4 (PTPN4) (AID 2283208; active = hit-call score of the fitted dose curve at least 0.9, where 1 is the maximum)
# Chain of human Protein Tyrosine Phosphatase Non-receptor Type 4 (PTPN4), PTPN4 (gene 5775) (P29074 whole entry, looked up): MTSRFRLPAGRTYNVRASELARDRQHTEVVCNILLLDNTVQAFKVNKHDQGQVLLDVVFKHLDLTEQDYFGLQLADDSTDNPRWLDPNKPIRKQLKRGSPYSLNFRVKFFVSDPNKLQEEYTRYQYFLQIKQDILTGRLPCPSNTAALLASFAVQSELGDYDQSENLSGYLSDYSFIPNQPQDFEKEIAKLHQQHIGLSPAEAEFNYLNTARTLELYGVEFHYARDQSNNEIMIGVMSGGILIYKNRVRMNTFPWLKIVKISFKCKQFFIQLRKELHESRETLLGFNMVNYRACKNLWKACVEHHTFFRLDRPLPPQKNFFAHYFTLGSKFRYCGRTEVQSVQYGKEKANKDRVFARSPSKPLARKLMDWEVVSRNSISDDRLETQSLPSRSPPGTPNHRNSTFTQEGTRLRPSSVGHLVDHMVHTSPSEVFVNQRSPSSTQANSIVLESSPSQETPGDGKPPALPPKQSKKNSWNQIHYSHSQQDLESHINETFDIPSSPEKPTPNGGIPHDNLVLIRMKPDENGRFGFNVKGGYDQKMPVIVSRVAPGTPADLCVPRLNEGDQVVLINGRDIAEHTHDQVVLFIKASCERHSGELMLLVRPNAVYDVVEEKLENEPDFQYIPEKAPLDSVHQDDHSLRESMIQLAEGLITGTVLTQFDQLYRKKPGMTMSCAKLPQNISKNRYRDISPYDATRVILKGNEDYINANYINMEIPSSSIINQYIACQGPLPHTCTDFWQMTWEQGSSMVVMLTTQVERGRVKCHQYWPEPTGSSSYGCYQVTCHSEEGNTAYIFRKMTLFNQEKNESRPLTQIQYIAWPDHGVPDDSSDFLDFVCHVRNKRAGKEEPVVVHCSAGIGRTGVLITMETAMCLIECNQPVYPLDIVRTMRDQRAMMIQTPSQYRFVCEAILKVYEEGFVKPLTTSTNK
# In short: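 Screened in duplicate at 25 uM, with hits then titrated to a top concentration of 50 uM. Recombinant Sf9-derived PTPN4 turnover was read by fluorescence with electrophoretic separation, 1.33 h after compound addition. DMSO served as baseline.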
# [15] = target: human Tyrosine Protein Kinase Receptor Tie-2 (Tie2), TEK (gene 7010) (UniProt Q02763); experiment: NVS_ENZ_hTie2: NovaScreen (NVS) Enzymatic Assay for human Tyrosine Protein Kinase Receptor Tie-2 (Tie2) (AID 2283225; active = hit-call score of the fitted dose curve at least 0.9, where 1 is the maximum)
# Chain of human Tyrosine Protein Kinase Receptor Tie-2 (Tie2), TEK (gene 7010) (Q02763 whole entry, looked up): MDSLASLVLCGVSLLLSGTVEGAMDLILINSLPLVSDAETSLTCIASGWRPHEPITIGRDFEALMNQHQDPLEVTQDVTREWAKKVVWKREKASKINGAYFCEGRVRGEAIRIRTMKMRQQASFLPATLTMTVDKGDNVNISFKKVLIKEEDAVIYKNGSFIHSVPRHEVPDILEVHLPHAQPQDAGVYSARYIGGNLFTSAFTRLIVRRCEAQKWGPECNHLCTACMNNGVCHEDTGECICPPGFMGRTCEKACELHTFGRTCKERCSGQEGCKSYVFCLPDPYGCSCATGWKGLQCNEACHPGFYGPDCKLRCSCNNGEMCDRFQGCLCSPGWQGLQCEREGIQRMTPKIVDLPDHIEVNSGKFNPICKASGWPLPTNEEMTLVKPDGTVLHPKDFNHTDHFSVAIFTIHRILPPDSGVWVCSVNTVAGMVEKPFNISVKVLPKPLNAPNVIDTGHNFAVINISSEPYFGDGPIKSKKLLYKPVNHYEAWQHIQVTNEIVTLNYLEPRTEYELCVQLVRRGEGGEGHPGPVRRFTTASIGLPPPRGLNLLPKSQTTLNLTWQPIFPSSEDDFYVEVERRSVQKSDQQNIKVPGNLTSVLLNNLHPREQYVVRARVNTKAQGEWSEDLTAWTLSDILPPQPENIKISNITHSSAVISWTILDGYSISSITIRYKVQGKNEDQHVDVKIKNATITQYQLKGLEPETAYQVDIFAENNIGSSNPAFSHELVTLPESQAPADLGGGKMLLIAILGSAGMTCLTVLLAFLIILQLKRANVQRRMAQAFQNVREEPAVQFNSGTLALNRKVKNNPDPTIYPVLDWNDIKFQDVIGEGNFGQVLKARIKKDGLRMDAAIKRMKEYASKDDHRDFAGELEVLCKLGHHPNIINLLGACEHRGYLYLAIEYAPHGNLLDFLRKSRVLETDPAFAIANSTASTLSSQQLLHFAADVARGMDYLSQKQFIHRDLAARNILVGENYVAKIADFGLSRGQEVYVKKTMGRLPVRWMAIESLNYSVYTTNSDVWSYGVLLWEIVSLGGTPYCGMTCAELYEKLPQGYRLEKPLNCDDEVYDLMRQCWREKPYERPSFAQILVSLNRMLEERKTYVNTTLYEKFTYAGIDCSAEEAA
# In short: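 Substrate and product were separated by mobility shift and detected by fluorescence after a 1-hour reaction with recombinant Tie2. Chemicals passing a 25 uM single-point screen were titrated to a maximum of 50 uM. Results were normalized to DMSO baseline.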
# [16] = read-out: Nuclear factor NF-kappa-B p105 subunit (Homo sapiens) (UniProt P19838); experiment: LTEA_HepaRG_NFKB1: Life Technologies and Expression Analysis (LTEA) Assay for Nuclear Factor Kappa B Subunit 1 (NFKB1) using HepaRG (AID 2283521); settings: mRNA level, 48 h; actives raise or lower the signal;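 also: TaqMan qRT-PCR transcript normalised to ACTB GAPDH and POLR2A housekeeping genes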
# In short: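 Differentiated human HepaRG cells in serum-free induction medium with 0.5% DMSO were exposed for 48 h to eight half-log concentrations, top 100 uM, in duplicate. NFKB1 mRNA measured by Fluidigm TaqMan qRT-PCR, normalised to ACTB, GAPDH and POLR2A; bidirectional fit versus DMSO.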
# [17] = Tanguay_ZF_120hpf_PIG_legacy: (Legacy) Oregon State University Tanguay Lab 120 Hour Post-fertilization zebrafish Assay for Pigmentation Malformation (AID 2283650; active = hit-call score of the fitted dose curve at least 0.9, where 1 is the maximum)
# In short: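 Endpoint is incidence of abnormal pigmentation at 120 hpf in dechorionated 5D zebrafish exposed singly from 6 hpf at 28C, DMSO vehicle at 0.64%. Embryos dying by 24 or 120 hpf are excluded from scoring.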
# [18] = CCTE_Padilla_ZF_144hpf_TERATOSCORE: (Legacy) CCTE's 144 Hour Post-fertilization zebrafish Assay Teratoscore, Padilla Lab (AID 2283679);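 also: zebrafish embryos with chorions exposed by immersion from 6-8 hpf to 5 dpf with daily renewal; teratogenicity score from eye scoring of death hatching and malformations at 144 hpf; higher score means more developmental defects relative to DMSO baseline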
# In short: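 Larvae scored by eye at 144 hpf for death, hatching and malformations after a day in clean Hanks'. Before that, daily-renewed exposure at 80 uM (0.4% DMSO, 26C) from roughly 6-8 hpf through 5 dpf, 4 embryos per chemical.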
# [19] = target: guinea pig Leukotriene D4 Receptor (LTD4), CYSLTR1 (gene 100135514) (UniProt Q2NNR5); experiment: NVS_GPCR_gLTD4: NovaScreen (NVS) G Protein-Coupled Receptor Assay for guinea pig Leukotriene D4 Receptor (LTD4) (AID 2283248; active = hit-call score of the fitted dose curve at least 0.9, where 1 is the maximum)
# Chain of guinea pig Leukotriene D4 Receptor (LTD4), CYSLTR1 (gene 100135514) (Q2NNR5 whole entry, looked up): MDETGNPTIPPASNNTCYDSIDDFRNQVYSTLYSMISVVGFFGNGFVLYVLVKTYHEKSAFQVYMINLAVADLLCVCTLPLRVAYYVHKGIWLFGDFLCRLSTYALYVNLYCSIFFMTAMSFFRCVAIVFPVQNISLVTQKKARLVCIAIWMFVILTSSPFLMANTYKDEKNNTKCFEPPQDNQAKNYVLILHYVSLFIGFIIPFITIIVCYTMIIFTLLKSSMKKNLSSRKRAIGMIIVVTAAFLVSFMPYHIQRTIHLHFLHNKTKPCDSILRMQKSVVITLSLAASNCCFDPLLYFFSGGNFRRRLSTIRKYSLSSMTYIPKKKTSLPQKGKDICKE
# In short: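 Guinea pig lung membrane preparation; bound radioligand measured by filter scintillation after 1 h, loss of signal versus DMSO marking displacement. Compounds tested at 25 uM in duplicate, hits retested to max 50 uM.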
# [20] = target: human CYP2C9, CYP2C9 (gene 1559) (UniProt P11712); experiment: NVS_ADME_hCYP2C9: NovaScreen (NVS) CYP450-related Enzyme Activity (ADME) Assay for human CYP2C9 (AID 2283108; active = hit-call score of the fitted dose curve at least 0.9, where 1 is the maximum)
# Chain of human CYP2C9, CYP2C9 (gene 1559) (P11712 whole entry, looked up): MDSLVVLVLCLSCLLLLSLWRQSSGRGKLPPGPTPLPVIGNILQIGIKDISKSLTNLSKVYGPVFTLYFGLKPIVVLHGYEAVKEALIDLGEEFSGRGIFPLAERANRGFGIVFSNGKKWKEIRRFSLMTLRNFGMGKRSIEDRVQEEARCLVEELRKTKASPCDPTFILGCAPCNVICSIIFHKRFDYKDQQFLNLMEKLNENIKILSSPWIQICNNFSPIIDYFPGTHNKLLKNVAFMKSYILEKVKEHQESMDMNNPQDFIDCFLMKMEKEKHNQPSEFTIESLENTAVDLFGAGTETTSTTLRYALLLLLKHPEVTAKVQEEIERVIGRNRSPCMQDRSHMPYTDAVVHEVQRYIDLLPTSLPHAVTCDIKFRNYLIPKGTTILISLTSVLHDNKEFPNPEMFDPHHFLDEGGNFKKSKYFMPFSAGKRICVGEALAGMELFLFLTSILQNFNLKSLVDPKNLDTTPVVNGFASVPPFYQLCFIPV
# In short: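 Cell-free assay of recombinant human CYP2C9 produced in Sf9 cells, with enzyme activity read by fluorescence intensity 0.75 h after compound addition. Loss of signal versus an acetonitrile negative control indicates inhibition. Primary screen used 10 uM in duplicate; actives were retested in concentration series.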
smiles,measurement,setting,value
O=CNC(N1CCN(C(NC=O)C(Cl)(Cl)Cl)CC1)C(Cl)(Cl)Cl (stereo not given),AC50,[1],5.16 µM (active)
same,outcome,[2],inactive
Cc1cc(C)c(C2=C(OC(=O)CC(C)(C)C)C3(CCCC3)OC2=O)c(C)c1,outcome,[3],inactive
C[C@]12CC[C@H](O)C[C@H]1CC[C@@H]1[C@@H]2C[C@@H](O)[C@]2(C)[C@@H](C3=CC(=O)OC3)CC[C@]12O,AC50,[4],5.79 µM (active)
same,AC50,[5],1.28 µM (active)
same,AC50,[6],5.47 µM (active)
same,AC50,[7],5.44 µM (active)
same,AC50,[8],4.34 µM (active)
same,AC50,[9],3.91 µM (active)
same,AC50,[10],10.8 µM (active)
same,AC50,[11],10.7 µM (active)
same,AC50,[12],4.25 µM (active)
O=C(CCl)c1ccccc1,outcome,[13],inactive
same,outcome,[14],inactive
same,outcome,[15],inactive
same,outcome,[16],inactive
same,outcome,[17],inactive
same,AC50,[18],4.85 µM (active)
S=c1[nH]c2ccccc2[nH]1,outcome,[19],inactive
CC(C)(c1cc(Cl)c(O)c(Cl)c1)c1cc(Cl)c(O)c(Cl)c1,AC50,[20],2.29 µM (active)
